# PostGolgi ctrl: growth of the yeast control strain, post-Golgi counter-screen | efflux-deficient yeast background strain, growth absorbance A615, 16 h | inhibition, % at 10 µM | 5% of 98,000 active
# Cav3 T inh: human Cav3.2 channel inhibition, primary screen. O95180. Cav3.2-expressing cells, Fluo-4 calcium fluorescence FDSS; hits give low values. B-score at 10 µM. 4% of 100,000 active. AID 449739;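 active means single-dose well whose peak fluorescence ratio is a statistical outlier from its plate by either plate-standardised score or position-corrected B-score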
# PostGolgi yeast: growth inhibition of a yeast mutant, post-Golgi transport screen; post-Golgi transport phenotypic cell assay; inhibition, % at 10 µM; 0.9% of 98,000 active; AID 739;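 further: yeast cells grown in 1536-well plates; yeast grown about 18 h at 30C before absorbance read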
# Smad3 inh: Smad3 (human) transcription factor binding inhibition | P84022 | TR-FRET Smad3/Dy647-FoxH1 peptide binding, europium anti-His | inhibition, % at 25 µM | 0.29% of 88,000 active | AID 630;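 active means compounds that reduce the energy-transfer binding signal between the protein and its labelled peptide by more than half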;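 further: 0% = Smad3 plus labelled peptide maximal FRET and 100% = peptide-only background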
# DAT uptake mod: changed human dopamine transporter uptake under cocaine IC80; B-score at 10 µM; 1.3% of 110,000 active; Q01959; LLC-PK1 hDAT cells, [14C]-dopamine uptake with cocaine IC80; actives deviate in either direction;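 active means Z score or B-score, a plate-position-corrected score, falls beyond the plate's 99.7% confidence bounds, in either direction; inactive means both scores lie inside the 99.7% bounds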;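 further: scored against the spread of the other compound wells on the same plate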
# Target sequence (Q01959 whole entry, looked up): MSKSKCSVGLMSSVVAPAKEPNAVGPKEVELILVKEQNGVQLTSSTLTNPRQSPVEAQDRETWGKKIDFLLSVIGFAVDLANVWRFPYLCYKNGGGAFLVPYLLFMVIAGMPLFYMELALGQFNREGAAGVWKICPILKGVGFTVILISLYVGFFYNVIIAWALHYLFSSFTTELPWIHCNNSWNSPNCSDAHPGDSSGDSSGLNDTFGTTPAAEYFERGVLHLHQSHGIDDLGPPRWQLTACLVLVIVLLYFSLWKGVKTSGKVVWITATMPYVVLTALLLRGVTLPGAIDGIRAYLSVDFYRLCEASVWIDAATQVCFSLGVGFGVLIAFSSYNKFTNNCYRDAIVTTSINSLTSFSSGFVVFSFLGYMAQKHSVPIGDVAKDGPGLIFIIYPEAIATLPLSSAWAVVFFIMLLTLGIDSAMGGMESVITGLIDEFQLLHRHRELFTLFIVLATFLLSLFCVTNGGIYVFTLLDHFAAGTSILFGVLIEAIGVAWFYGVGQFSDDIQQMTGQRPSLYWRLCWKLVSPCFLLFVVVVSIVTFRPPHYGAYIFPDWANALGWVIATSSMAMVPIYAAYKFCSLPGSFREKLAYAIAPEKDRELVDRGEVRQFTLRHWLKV
# TNAP act mid DEA: human TNAP activation, intermediate phosphate acceptor. purified TNAP, CDP-star luminescence, 100 mM DEA, 30 min; hits give high values; scale: 0 levamisole-inhibited, 1 vehicle-only enzyme. 64,000 tested, under 10 active. P05186. activation factor at 20 µM;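 active means activation factor of at least 2 at 20 µM, relative to controls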
# The depositor's hits bear a star; · = not tested or not shown. Rows were chosen to be rich in hits. Some 8.7% of all compounds tested hit in one or more screens of this group. Unless noted, no stated cut-off is given here; in the data, active means inhibition above about 30%; inactive means the rest.
SMILES,PostGolgi ctrl,Cav3 T inh,PostGolgi yeast,Smad3 inh,DAT uptake mod,TNAP act mid DEA
COCCNC(=O)CSc1nc2ccc(N3CCOCC3)cc2c(=O)n1Cc1ccc(OC)cc1,11,1.3,1,·,-0.3,·
COc1ccccc1N1CCN(C(=O)c2cc3n(n2)C(C(F)(F)F)CC(c2ccco2)N3)CC1 (configuration not stated),2,-2.3,-4,-2,0.79,0.9
O=C(CN1CCNCC1)Nc1ccc(Oc2ccccc2)cc1,39*,1.2,5,-14,0.007,·
CCc1ccc2[nH]c(=O)c(C(c3nnnn3CCOC)N3CCN(c4ccc(F)cc4)CC3)cc2c1 (configuration not stated),5,-5.7*,-1,9,1.1,0.9
O=C(Cn1cnc2c(nnn2Cc2ccccc2)c1=O)c1ccccc1,0,·,-8,-6,·,0.9
Cc1cccc2cc(CN(Cc3ccco3)C(=O)NC3CCCCC3)c(=O)[nH]c12,41*,-2.6,-3,-2,2.4*,0.9
O=c1cc(CNC2CCCCC2)c2ccccc2[nH]1,4,-0.24,5,-2,-1,1
CCOc1ccc(S(=O)(=O)NCc2ccccn2)cc1,30*,0.2,-11,2,0.19,·
C=CCn1c(COc2ccc3c(c2)CCCC3)nnc1SCC(=O)Nc1cccc(SC)c1,7,-4.4*,2,·,0.31,·
Cc1nc2c(C#N)c[nH]n2c(=O)c1Cc1ccccc1,23,1.3,1,1,-0.15,·
C=C1N(c2ccc(Cl)cc2)C(=O)OC1(C)C,2,0.64,-11,·,0.99,·
c1ccc(-c2nc(NCCCn3ccnc3)c3oc4ccccc4c3n2)cc1,27,0.32,4,3,3.5*,·
COc1ccc(N=C2C(=O)Nc3c(C)cccc32)cc1,-1,0.068,-4,2,0.63,0.9
COc1cc(/C=C2/OC(=O)c3cc([N+](=O)[O-])ccc32)cc(OC)c1OC,·,-0.78,·,-4,-1,·
O=C(CN1CC(c2ccccc2)CC1=O)OCc1ccccc1F (configuration not stated),3,-1,-1,1,0.15,1
Cc1ccc(-n2c(SCC(N)=O)nc3c([nH]c4ccccc43)c2=O)cc1,0,0.68,6,0,-0.071,0.9
c1ccc(-c2csc3nnc(SCc4ccc5c(c4)OCO5)n23)cc1,33*,-1.8,-3,·,-0.35,0.9
Cc1ccc(NC(=O)c2cccc3c2C(=O)N(C2CCCCC2)C3)cc1,44*,-0.76,10,·,0.7,·
OC(Cn1cncn1)(c1ccccc1)c1ccccc1,91*,1,103*,-17,0.64,·
CCNC(=O)NC(=O)C(C)Sc1nc2ccccc2n1CC(C)C (configuration not stated),32*,-2.3,-3,12,0.037,·
CCC(Sc1nc2sc(C(=O)OC)c(C)c2c(=O)n1N)C(=O)NCC1CCCO1 (configuration not stated),3,-0.1,8,-6,-0.21,0.9
COc1ccccc1Nc1nc(N)nc(CN2CCC(Cc3ccccc3)CC2)n1,-2,-5.2*,-1,-3,1.3,·
CCCCC(CC)COC1(c2ccccc2)OC(=O)c2ccccc21 (configuration not stated),-1,-3.1,0,·,0.048,·
O=C(NCc1ccco1)c1nnc(Cc2ccc(Cl)cc2)o1,13,-0.41,2,-4,2.6*,·
Cc1cccc(NC(=O)Nc2cccc(C#N)c2)n1,29,-4.2*,2,3,-0.22,0.8
SMILES,PostGolgi ctrl,Cav3 T inh,PostGolgi yeast,Smad3 inh,DAT uptake mod,TNAP act mid DEA
CN(C)C(=O)N1CCC(C(=O)NC2CCCCCCC2)CC1,-1,-0.45,-1,5,-1.8,0.9
CCC(C)NS(=O)(=O)c1ccc(OCC(=O)N2CCC(C)CC2)cc1 (configuration not stated),·,0.35,·,6,0.98,·
COc1cccc2cc(C(=O)C3=C(O)C(=O)N(Cc4ccco4)C3c3cccnc3)oc12 (configuration not stated),2,-0.18,6,12,0.99,0.8
CCn1c(CSCc2ccc(C)cc2)nnc1SCC(=O)N1CCN(c2ccccc2)CC1,15,-5.6*,15,·,0.94,·
CCCCNC(=O)C1CCCN1C(=O)NC1CCCCC1 (configuration not stated),·,0.88,·,-3,-7.9*,·
CCSc1nc(N)c(C#N)c(-c2ccccc2Cl)c1C#N,1,0.00056,2,-6,0.23,0.8
Cc1cccc(NC(=S)NN(Cc2ccccc2)c2ccccc2)c1C,14,-4.9*,-2,·,0.48,·
COCCn1c(-c2ccc(OC)cc2)cnc1SCC(=O)Nc1cccc2ccccc12,28,-8.1*,7,·,0.34,·
CC1(C(=O)NC23CC4CC(CC(C4)C2)C3)CC1(Cl)Cl (configuration not stated),34*,0.37,-1,·,-0.49,·
O=C(NCc1ccco1)C(c1cccs1)N(Cc1ccccc1)C(=O)Cn1nnc2ccccc21 (configuration not stated),16,-3.2,-5,9,-0.69,0.9
CCCNc1nc(N)nc(-c2cc(Cl)ccc2OC)n1,14,-0.57,2,·,2.5,·
Cc1ccc(OCCn2c(NC(=O)c3ccco3)nc3ccccc32)cc1,-4,0.75,-11,-8,0.0037,1
CCN(CC)S(=O)(=O)c1ccc(OC)c(NC(=O)c2cccc([N+](=O)[O-])c2C)c1,·,0.036,·,·,-7.7*,·
CCc1nc(NCCCn2ccnc2)c2oc3ccccc3c2n1,33*,1.7,-3,14,0.8,1
O=C(O)c1nc2ccccc2nc1C(=O)O,4,1.1,3,11,-0.085,1
COC(=O)c1c(NC(=O)CN2CCC(C)CC2)c2c(C)cccc2n1C,11,0.2,26,8,-0.027,1
Cc1cccc(NC(=O)CN(c2ccc(C(C)C)cc2)S(=O)(=O)c2c(C)nn(C)c2C)n1,5,-3.2,-1,-10,0.34,·
CCC(C)Oc1nc2ccccc2nc1NS(=O)(=O)c1ccccc1 (configuration not stated),31*,-3.2,-5,13,-0.63,·
Cc1cc(NC2CCCCC2)nc(-c2ccccc2O)n1,18,-1.5,5,-4,-0.029,·
O=C(NCc1ccccc1)C(c1ccccc1)N(Cc1ccc2c(c1)OCO2)C(=O)Cc1cccs1 (configuration not stated),·,-1.9*,·,0,-0.013,·
CCOc1cc(/C=N/NC(=O)CNc2cccc(C)c2)ccc1OC(=O)c1ccccc1,7,-3.9*,1,6,2.2,·
COc1cc(OC)c(NC(=O)c2ccoc2C)cc1Cl,4,-0.11,1,3,0.036,1
COc1ccc(-n2c(Cc3cccn3C)nnc2SCC(=O)Nc2cccc(Cl)c2)cc1,10,-13*,-3,-11,0.79,0.9
OCC(CO)(CO)N=Cc1cc(Br)ccc1O,14,-7.1*,18,-4,1.1,0.9
CC(C)c1ccccc1NC(=O)c1ccco1,5,0.03,3,9,-0.0015,0.9
CCOC(=O)c1c(C)nc2sc3c(=O)n(-c4ccc(C(C)=O)cc4)nnc3c2c1-c1ccc(OC)cc1,9,-0.69,-7,·,1,·
COC(=O)c1ccc(CSc2ncnc3ccccc23)o1,9,-1.1,-6,2,-1,0.9
O=C(CN1CCN(S(=O)(=O)c2ccc(Br)cc2)CC1)Nc1ccc(F)cc1F,8,·,7,-9,0.39,0.8

# Assay outcomes (PubChem)
